Results filed as inconclusive are left out. The source made the active and inactive calls. Calls come from the whole dose curve; as a rule, active = well fitted curve in the direction sought with a large enough effect; inconclusive = small, poorly fitted or top-dose-only effect, or another doubt; inactive = no such curve, though single readings can be large; an effect the other way counts as inactive or inconclusive.
Legend:
[1] = molecular target: Rap guanine nucleotide exchange factor 3 (Homo sapiens) (UniProt O95398); test: Confirmatory qHTS for agonist of cAMP-regulated guanine nucleotide exchange factor 3 (EPAC1) (AID 1645881);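 note: EPAC1 catalysed release of BODIPY-GDP from Rap1B seen as fluorescence loss; 100% = effect of cAMP agonist control; nearly all actives have a fitted effect of over 75% in size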
Sequence of Rap guanine nucleotide exchange factor 3 (Homo sapiens) (O95398 whole entry, looked up): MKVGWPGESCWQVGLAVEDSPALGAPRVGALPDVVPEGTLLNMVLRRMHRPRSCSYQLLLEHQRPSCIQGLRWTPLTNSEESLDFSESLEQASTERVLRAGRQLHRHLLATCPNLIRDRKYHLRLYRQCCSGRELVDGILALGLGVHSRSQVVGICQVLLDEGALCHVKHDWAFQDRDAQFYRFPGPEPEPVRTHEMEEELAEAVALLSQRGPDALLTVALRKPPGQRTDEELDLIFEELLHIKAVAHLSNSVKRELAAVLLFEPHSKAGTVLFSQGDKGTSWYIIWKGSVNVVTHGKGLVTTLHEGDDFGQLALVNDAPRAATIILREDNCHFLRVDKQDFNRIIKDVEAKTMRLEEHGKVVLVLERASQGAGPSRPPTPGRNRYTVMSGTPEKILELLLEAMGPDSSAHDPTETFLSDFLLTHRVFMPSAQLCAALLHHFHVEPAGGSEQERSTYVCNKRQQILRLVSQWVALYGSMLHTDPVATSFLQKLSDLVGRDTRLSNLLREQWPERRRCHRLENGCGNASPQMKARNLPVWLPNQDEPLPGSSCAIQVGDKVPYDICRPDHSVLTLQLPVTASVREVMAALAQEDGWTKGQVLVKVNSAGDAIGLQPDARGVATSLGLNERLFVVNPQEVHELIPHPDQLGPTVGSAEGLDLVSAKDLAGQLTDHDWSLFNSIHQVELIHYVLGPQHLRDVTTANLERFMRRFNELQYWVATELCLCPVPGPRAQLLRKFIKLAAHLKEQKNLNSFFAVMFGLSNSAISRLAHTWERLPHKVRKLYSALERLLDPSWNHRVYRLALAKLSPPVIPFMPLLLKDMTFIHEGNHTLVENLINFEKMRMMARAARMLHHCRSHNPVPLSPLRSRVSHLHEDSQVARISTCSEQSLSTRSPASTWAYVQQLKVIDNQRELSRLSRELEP

[2] = molecular target: Rap guanine nucleotide exchange factor 4 (Homo sapiens) (UniProt Q8WZA2); test: Confirmatory qHTS for agonist of cAMP-regulated guanine nucleotide exchange factor 4 (EPAC2) (AID 1645884);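 note: nucleotide exchange releases bodipy-GDP from Rap1 and this lowers its fluorescence; % is set by controls: 0 for no effect and ±100 for the full control effect; nearly all actives have a fitted effect of over 65% in size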
Sequence of Rap guanine nucleotide exchange factor 4 (Homo sapiens) (Q8WZA2 whole entry, looked up): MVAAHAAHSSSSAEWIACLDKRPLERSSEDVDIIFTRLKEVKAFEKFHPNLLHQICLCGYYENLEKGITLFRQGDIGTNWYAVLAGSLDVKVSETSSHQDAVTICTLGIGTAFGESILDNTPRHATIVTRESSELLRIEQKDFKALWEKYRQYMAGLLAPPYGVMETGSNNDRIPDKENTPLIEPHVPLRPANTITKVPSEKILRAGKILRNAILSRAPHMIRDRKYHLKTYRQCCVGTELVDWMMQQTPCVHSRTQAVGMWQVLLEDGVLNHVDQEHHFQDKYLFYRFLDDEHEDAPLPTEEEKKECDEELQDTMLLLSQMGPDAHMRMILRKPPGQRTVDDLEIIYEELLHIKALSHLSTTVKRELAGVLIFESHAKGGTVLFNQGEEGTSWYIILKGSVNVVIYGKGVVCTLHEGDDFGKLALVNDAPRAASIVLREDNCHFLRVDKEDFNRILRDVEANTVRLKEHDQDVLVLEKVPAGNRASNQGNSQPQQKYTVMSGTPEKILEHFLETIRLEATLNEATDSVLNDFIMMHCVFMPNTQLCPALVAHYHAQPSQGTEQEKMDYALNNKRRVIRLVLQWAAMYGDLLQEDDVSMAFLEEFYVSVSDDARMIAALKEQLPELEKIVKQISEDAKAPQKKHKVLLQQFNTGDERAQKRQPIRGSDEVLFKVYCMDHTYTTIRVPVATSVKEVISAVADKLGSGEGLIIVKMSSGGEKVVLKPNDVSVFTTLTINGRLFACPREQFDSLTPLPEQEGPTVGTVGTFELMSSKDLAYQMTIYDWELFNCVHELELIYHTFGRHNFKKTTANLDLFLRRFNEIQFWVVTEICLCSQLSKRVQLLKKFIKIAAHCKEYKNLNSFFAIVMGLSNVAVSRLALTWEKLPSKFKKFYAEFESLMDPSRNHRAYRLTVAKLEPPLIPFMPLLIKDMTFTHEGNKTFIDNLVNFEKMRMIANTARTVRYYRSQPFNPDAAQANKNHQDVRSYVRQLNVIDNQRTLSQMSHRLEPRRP

[3] = molecular target: Rap guanine nucleotide exchange factor 3 (Homo sapiens) (UniProt O95398); test: Counterscreen qHTS for antagonist of cAMP-regulated guanine nucleotide exchange factor 3 (EPAC1) (AID 1645888);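 note: fluorescence loss as bound BODIPY-GDP is released from Rap1B; % of control where 0% means no effect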
Procedure, shortened: (§1)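 Measured: fluorescence of BODIPY-GDP bound to Rap1B, which falls as exchange proceeds. Conditions include 50 uM competing GDP, 5 and 30 min reads, and a later cAMP challenge for antagonist detection.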

[4] = molecular target: Rap guanine nucleotide exchange factor 3 (Homo sapiens) (UniProt O95398); test: Counterscreen qHTS for agonist of cAMP-regulated guanine nucleotide exchange factor 3 (EPAC1) (AID 1645889); note: % of control where 0% means no effect; nearly all actives have a fitted effect of over 40% in size
Procedure, shortened: as §1

CCOC(=O)c1c(C)[nH]c(C(=O)C(C)OC(=O)c2ccc(NC(=O)CC#N)cc2)c1C (stereo not given)
inactive: Potency [1] | Potency [2] | Potency [3] | Potency [4]

O=C(O)C1Nc2c(Cl)cc(Cl)c(Cl)c2C2C=CCC12 (stereo not given)
inactive: Potency [1] | Potency [2] | Potency [3] | Potency [4]

N#Cc1c(-c2ccc(Cl)cc2)cc(-c2cccs2)nc1SCC(=O)O
inactive: Potency [1] | Potency [2] | Potency [3] | Potency [4]

CC(=O)C1=C(O)C2(C)c3c(O)c(C)c(O)c(C(C)=O)c3OC2CC1=O (stereo not given)
inactive: Potency [1] | activation [2] -4.59% [at 17.1 µM, percent relative to cAMP agonist control] | activity change, negative = inhibition [3] -6.21% [at 30.8 µM] | activation [4] -4.12% [at 30.8 µM]

CCCN(CCC)Cc1cc(=O)oc2cc(OC)ccc12
inactive: Potency [1] | Potency [2] | Potency [3] | Potency [4]

COc1ccccc1/C=C/C=c1\sc2nc(=O)c(Cc3ccccc3)nn2c1=O
inactive: Potency [1] | Potency [2] | Potency [3] | Potency [4]

CCCCCOC(=O)C1=C(C)Nc2nnnn2C1c1ccccc1Cl (stereo not given)
inactive: Potency [1] | activation [2] 12.2% [at 17.1 µM, percent relative to cAMP agonist control] | activity change, negative = inhibition [3] -14.1% [at 30.8 µM] | activation [4] 21.2% [at 30.8 µM]

O=C(O)c1[nH]c2ccccc2c1C(c1cccc(O)c1)c1c(C(=O)O)[nH]c2ccccc12
inactive: Potency [1] | Potency [2] | Potency [3] | Potency [4]

O=S(=O)(Nc1ccccc1N1CCCC1)c1ccccc1C(F)(F)F
inactive: Potency [1] | Potency [2] | Potency [3] | Potency [4]

COc1cc2c(c(OC)c1OC)C(c1ccccc1C)CC(=O)O2 (stereo not given)
inactive: Potency [1] | Potency [2] | Potency [3] | Potency [4]
